This passage reports survival results from PubChem BioAssay AID463173 (ICCB-Longwood Screening Facility, Harvard Medical School, 2010).

The campaign covered roughly 52,000 compounds. About 4,300 (8.3%) were called active. No stated cut-off is given here; in the data, active means survival mostly below about 52% (no sharp cut-off); inactive means mostly above about 56%. Many of the other results were omitted from the sample, so actives are more common in it than they were.

The subject of the experiment is DeltatarO mutant. Kind of experiment: S. aureus survival, RN4220 and DeltatarO strains – OD600, teichoic acid synthesis inhibitors, primary screen (AID 463173). The note with it: S. aureus RN4220 wild type/DeltatarO growth, OD600, 18 h, active compounds read low, screened at 18.75 µg/mL (by protocol).
On to `O=C(COc1ccc(Cl)cc1)OCc1cc(=O)n2nc(C3CC3)sc2n1`, for which the survival is 83% (inactive).

Regarding `CCOC(=O)c1cnc2c(ccc3ccccc32)c1Nc1cccc(OC)c1`, the survival was 29% (active).

For `CC(=O)N1CCc2cc(Br)cc(S(=O)(=O)N3CCC(C(=O)Nc4cccc(C)c4C)CC3)c21`, the survival was 75% (active).

As to `Cc1csc2nc(CCNS(=O)(=O)c3ccccc3)cn12`, the survival was 79% (inactive).

`Cc1ccc(C)c(NC(=O)Cn2cc(S(=O)(=O)N3CCCC3)c(S(=O)(=O)N3CCCC3)c2)c1`: the survival was 94% (inactive).

As to `COC(=O)c1c(NC(=O)c2ccc(C(C)(C)C)cc2)sc2c1CCC(C)C2` (stereo not drawn), the survival was 85% (inactive).

With `Cc1ccc(NC(=O)Cn2cc(C(=O)C3CC3)c3ccccc32)c(C)c1`, the survival was 90% (inactive).

In the case of `CCOC(=O)c1[nH]c2ccccc2c1NC(=O)c1ccc(Br)cc1`, the survival is 95% (inactive).

Regarding `Cc1ccccc1C(=O)Nc1ccc(OCc2cc(=O)n3ccccc3n2)cc1`, the survival was 54% (inactive).

Regarding `Cc1ccc(-c2cn(-c3cccc(Cl)c3)c(S(=O)(=O)CC(=O)Nc3ccccc3F)n2)cc1`, the survival was 61% (inactive).

For `Cc1cc(C)c2nc(NC(=O)c3ccc(S(=O)(=O)N4CCc5ccccc54)cc3)sc2c1`, the survival was 83% (inactive).

Regarding `CC(=O)Nc1cccc(NC(=O)Cn2cnc3c2c(=O)n(C)c(=O)n3C)c1`, the survival was 70% (inactive).

As to `COc1cccc(NC(=O)Nc2cccc(-c3cn4cccnc4n3)c2)c1`, the survival was 78% (inactive).

Regarding `Cc1cc(C)cc(-n2nnc(-c3nsc(NC(=O)c4ccccc4Cl)n3)c2C)c1`, the survival was 64% (inactive).

Take `COc1ccc(C2C=C(c3ccccc3)Nc3nc(NC(=O)/C=C/c4ccccc4)nn32)cc1` (stereo not drawn): the survival was 59% (inactive).

As for `CCOc1ccc(NC(=O)Cn2ncc3c2-c2cc(C)ccc2OC3)cc1`, the survival was 73% (inactive).

For the compound `Cc1ccc(OCc2ccc(-c3nc(C#N)c(NCc4cccnc4)o3)o2)cc1`, the survival was 51% (inactive).

Take `c1coc(-c2nc3ccccn3c2Nc2ccc3c(c2)OCCO3)c1`: the survival was 53% (active).

Turning to `COc1ccc(CC(=O)NCc2ccc3c(c2)CCN3C(=O)c2ccc(Cl)cc2)cc1OC`, the survival is 86% (inactive).

With `COc1ccc(CNC(=O)CCn2nc(C)c3c(C)n(-c4ccccc4)nc3c2=O)cc1OC`, the survival was 0% (active).

In the case of `COC(=O)CNc1cn[nH]c(=O)n1`, the survival was 92% (inactive).

Turning to `CCc1ccc(OCC2c3cc(OC)c(OC)cc3CCN2C(=O)Cc2ccc(OC)c(OC)c2)cc1` (stereo not drawn), the survival is 76% (inactive).

As to `Clc1ccc(-c2nnn3c2nc(N2CCCCC2)c2ccccc23)cc1`, the survival was 25% (active).

As to `Cc1nc(N2CCCC2)c2c(C(=O)N3CCN(c4ccccc4)CC3)c(C)oc2n1`, the survival was 81% (inactive).

`COc1ccc(NC(=O)CCS(=O)(=O)c2nc(-c3ccc4c(c3)OCO4)cc(C(F)(F)F)n2)cc1`: the survival is 103% (inactive).

Regarding `CCCc1ncc(C(O)c2ccccc2OC)n1C` (stereo not drawn), the survival was 85% (inactive).

As for `COc1ccc(CCNC(=O)CCCn2c(=O)c3ccccc3n(Cc3ccccc3C#N)c2=O)cc1OC`, the survival was 87% (active).

Regarding `Cc1cccc(C)c1OCCn1c(C2CC(=O)N(Cc3ccc(F)cc3)C2)nc2ccccc21` (stereo not drawn), the survival is 4% (active).

Consider `O=C(Nc1nnc(S(=O)(=O)N2CCCc3ccccc32)s1)c1ccc(Cl)cc1`, for which the survival is 15% (active).

Regarding `CCOCCCNC(=O)c1c(NC(=O)c2cc(=O)c3ccccc3o2)sc2c1CCC2`, the survival was 48% (inactive).

On to `CCOC(=O)c1cc(-c2ccccc2)n(-c2cccc(C(=O)Nc3cccc(C(C)=O)c3)c2)c1C`, for which the survival was 89% (inactive).

For the compound `Cc1cccc(N2C(=O)C3C(C(=O)NC4CC4)C4C=CC3(O4)C2C(=O)NC2CCCC2)c1` (stereo not drawn), the survival was 75% (inactive).

For the compound `Cc1ccccc1Nc1c(-c2c[nH]c3ccccc23)nc2cccc(C)n12`, the survival was 144% (inactive).

As for `COCCN=Cc1c(NCCOC)nc2ccccn2c1=O`, the survival is 103% (inactive).

With `COc1ccc(OC)c(CNC(=O)c2ccc(-c3nc(CSc4ccccc4)c(C)o3)cc2)c1`, the survival was 120% (inactive).

For `Cc1ccc(C)c(NS(=O)(=O)c2ccc3c4c(cccc24)C(=O)N3)c1`, the survival was 52% (active).

For the compound `Cc1ccc(N2CC(NC(=O)/C=C\c3ccc4c(c3)OCO4)CC2=O)cc1` (stereo not drawn), the survival is 91% (inactive).

`O=C(NCc1ccco1)Nc1ccccc1`: the survival was 94% (inactive).

Turning to `Cc1c(C)c2cc3c(c(C)c2oc1=O)OCN(CCc1ccccc1)C3`, the survival is 77% (inactive).

In the case of `Cc1nn(C)c(C)c1CCNC(=O)Nc1cccc(Cl)c1C`, the survival was 67% (inactive).

Turning to `Cc1ccc(NC(=O)CCCn2c(=O)c3cccn3c3ccccc32)cc1Cl`, the survival was 68% (inactive).

`O=C(NCc1ccc2c(c1)CCN2C(=O)c1ccccc1)c1cc2ccccc2[nH]1`: the survival was 6% (active).

For `Cc1ccc(-c2ccc(=O)n(C(C)C(=O)Nc3ccccc3Cl)n2)cc1C` (stereo not drawn), the survival was 66% (inactive).

On to `Cc1cccc(Nc2nnc(-c3ccc(C)c(S(=O)(=O)NCC4CCCO4)c3)c3ccccc23)c1` (stereo not drawn), for which the survival is 82% (inactive).

Consider `CC(C)CN1CCc2nc(N3CCN(C)CC3)ncc2C1`, for which the survival is 83% (inactive).

Take `CCOc1ccc(-c2cc(C(=O)OC)on2)cc1`: the survival was 55% (inactive).

Take `Cc1ccc(-c2cn3c(n2)sc2cc(C(=O)NCCCc4ccccc4)ccc23)cc1`: the survival was 72% (inactive).

Consider `Cc1c(Cl)cccc1NC(=O)c1ccc(NC(=O)N2CCSc3ncccc32)cc1`, for which the survival was 72% (inactive).

Regarding `COC(=O)c1cc2oc3ccccc3c2n1Cc1cccc(C)c1`, the survival is 31% (active).

As to `CCC(=O)N1CCc2cc(S(=O)(=O)NC(CC(C)C)C(=O)NCc3ccc(C)cc3)ccc21` (stereo not drawn), the survival was 97% (inactive).

For the compound `CCC(C)NC(=O)c1cc2cc(S(=O)(=O)N3CCCCC3)ccc2n1C` (stereo not drawn), the survival was 55% (inactive).

As for `O=C(Nc1cccc(F)c1)c1oc2ccccc2c1NC(=O)C12CC3CC(CC(C3)C1)C2`, the survival was 72% (inactive).

For the compound `CCN(CC)CCNC(=O)Cn1nc(C)c2c(C)n(-c3ccccc3)nc2c1=O`, the survival is 70% (inactive).

As for `CC(=O)N1CCOc2cc(S(=O)(=O)NCc3ccccc3Cl)c(Cl)cc21`, the survival was 76% (inactive).

As to `CC1CCCC(C)N1C(=O)CN1CCC(N2CCCCC2)CC1` (stereo not drawn), the survival was 94% (inactive).

Regarding `Cc1ccc(-c2nc3cccnc3s2)cc1NC(=O)Cc1ccccc1`, the survival is 99% (inactive).

With `COCCNc1oc(-c2ccccc2)nc1S(=O)(=O)c1ccc(Br)cc1`, the survival is 79% (inactive).

With `Cc1nnsc1C(=O)Oc1ccc(C#N)cc1`, the survival was 89% (inactive).

As to `CCc1ccc(CN(C(=O)c2cc(=O)c3ccc(C)cc3o2)C2CCS(=O)(=O)C2)cc1` (stereo not drawn), the survival was 107% (inactive).

On to `COc1ccc(NC(=O)c2c(NC(=O)Cc3ccccc3)sc3c2CCCC3)cc1`, for which the survival is 124% (inactive).

On to `COc1cc2nc(NCc3ccccc3)n3nc(-c4ccccc4)nc3c2cc1OC`, for which the survival is 47% (active).

For `CCCCCOC(=O)CSc1nc2sc3c(c2c(=O)n1Cc1ccccc1)CC(C)(C)OC3`, the survival was 41% (active).

As for `CCOC(=O)c1cnc2ccc(C)cc2c1NCCc1ccc(OC)c(OC)c1`, the survival is 136% (inactive).
